# Where “and” joins values, the source holds several entries; their conditions need not be identical. Identical values can stand only once. About 810 (0.43%) of roughly 190,000 compounds were called active. This is one part of a sample in which actives are shown more often than they occur. Unmarked numbers belong to inactive results. No stated cut-off is given here; in the data, active means inhibition above about 50%; inactive means the rest.
# Biological target: Mannose-6-phosphate isomerase (Homo sapiens) (UniProt P34949)
# Assay: inhibitors of human PMI, primary screen, biochemical, fluorescence intensity, coupled assay (AID 1209);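 further: plate controls were DMSO vehicle for no effect and wells lacking substrate for full effect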
# Settings: purified PMI enzyme, at 20 µM, hits give high values
# Chain of Mannose-6-phosphate isomerase (Homo sapiens) (P34949 whole entry, looked up): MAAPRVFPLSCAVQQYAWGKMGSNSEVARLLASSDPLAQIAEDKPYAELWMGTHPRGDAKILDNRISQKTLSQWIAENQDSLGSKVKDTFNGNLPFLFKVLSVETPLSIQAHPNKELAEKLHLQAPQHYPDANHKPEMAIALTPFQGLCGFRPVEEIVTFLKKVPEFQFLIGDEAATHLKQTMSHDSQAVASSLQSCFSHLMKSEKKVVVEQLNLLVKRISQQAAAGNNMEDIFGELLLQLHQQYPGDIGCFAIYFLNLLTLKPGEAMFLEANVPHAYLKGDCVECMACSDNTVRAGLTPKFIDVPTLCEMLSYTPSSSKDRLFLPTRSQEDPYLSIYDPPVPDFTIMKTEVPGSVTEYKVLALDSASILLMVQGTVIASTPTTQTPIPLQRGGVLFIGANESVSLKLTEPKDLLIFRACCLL
row,SMILES,inhibition
1,COc1cccc(C(c2sc3ncnn3c2O)N2CCc3ccccc3C2)c1 (stereo not drawn),40.6%
2,O=C(COc1ccccc1C(=O)N/N=C\c1ccc(O)c(O)c1)N/N=C/c1ccc(O)c(O)c1,60.6% (active)
3,CCSc1nnc(-c2ccccc2SC)o1,-75.6%
4,Cc1cc(C)c2nc3s/c(=C/c4ccccc4)c(=O)n3c2c1,57.6% (active)
5,CCN(CC)CCNC(=O)Cn1c(C)cc2ccccc2c1=O,-2.3%
6,C#CCOCCOCCOCCNc1nc(N2CCN(C(=O)[C@H]([C@@H](C)CC)n3cc(CCCN=C(N)N)nn3)CC2)nc(N2CCN(C(=O)[C@H](C)n3cc(CCCN=C(N)N)nn3)CC2)n1,-22.8%
7,CC(C)(CNS(C)(=O)=O)SCc1ccc(Cl)cc1,-12.2%
8,CCN(CC)c1ccc(/C=N/NC(=O)Cc2cccs2)cc1,15.6%
9,Cc1cc(F)ccc1S(=O)(=O)N1CCCOC1CNC(=O)C(=O)NCc1ccco1 (stereo not drawn),-3.1%
10,O=C(CCN1CCOCC1)c1ccc(Cl)cc1,25.9%
11,Oc1ccc2ccccc2c1/C=N/c1nc2c(s1)CCCC2,45.8%
12,CN(CCO)C1=CC(=O)CC(C)(C)C1,-12.5%
13,CCOc1cccc2cc(C(C)=O)oc12,-14.2%
14,Cc1cccc(-n2nnc(C(=O)NCc3ccco3)c2N)c1,-18.8%
15,CCC1=C/C(=C/c2sc3ccccc3[n+]2CC)CC(C)(C)C1,-60.6%
16,COc1ccc(-n2ccnc2SCC(=O)NC2CCCC2)c(OC)c1,-3.3%
17,O=C1/C(=C/Nc2ccc3c(c2)OCO3)CCc2ccccc21,96.4% (active)
18,Cc1nc2ccc(NC(=O)c3ccc(S(=O)(=O)N4CCOCC4)cc3)cc2s1,1.9%
19,CC(C)c1ccc(S(=O)(=O)/N=C2/C=C(Sc3ncn[nH]3)C(=O)c3ccccc32)cc1,95.1% (active)
20,CCOc1cc(CNc2ccc(N3CCCC3)cc2)cc(Cl)c1OC,83% (active)
21,CN(C)c1ncccc1-c1nc2ccccc2s1,-2.6%
22,O=C(OCc1nnc(-c2ccccc2)o1)c1cc(F)c(F)cc1Cl,2.5%
23,COc1ccccc1/C=N/Nc1cc(N(C)C)nc(N(C)C)n1,60.4% (active)
24,CC1=C(C)/C(=N\OC(=O)/C=C/c2ccccc2)C=CC1=O,7.2%
25,C/C(=N\NC(=O)COc1ccc(C#N)cc1)c1ccccc1OC(F)F,1%

row,SMILES,inhibition
1,Cc1cccc(/C(N)=N/OC(=O)C23CC4CC(CC(C4)C2)C3)c1,9%
2,COc1cccc(CNCCN2CCOCC2)c1OC,0.5%
3,CC1=Nc2cccc3cccc(c23)N1C,25.2%
4,CCC(C(=O)NC1CCCCC1)N(Cc1cccs1)C(=O)c1snc(C(N)=O)c1N (stereo not drawn),3.9%
5,Cc1c(N=C2C=CC(=O)c3ccccc32)c(=O)n(-c2ccccc2)n1C,55.2% (active)
6,CCOC(=O)c1ccc(N2C(=O)CC(N(C)CCc3ccc(OC)c(OC)c3)C2=O)cc1 (stereo not drawn),16.4%
7,C=CCn1c(SCC)nc2sc3c(c2c1=O)CCc1ccccc1-3,7.8%
8,Cc1cccc(-n2c(Cc3ccccc3)nnc2SCC(=O)N2CCOCC2)c1,-6.7%
9,CCOC(=O)c1c(NC(=O)CSc2nnnn2-c2ccc(OC)cc2)sc(C)c1C,60% (active)
10,CCOC(=O)c1c(NC(=O)Nc2cccc(Cl)c2)sc(C)c1C,-4.2%
11,CCCCn1c(-c2ccco2)n[nH]c1=S,5.8%
12,Cc1ccc(NC(=S)C2=C(O)c3sccc3N(C)S2(=O)=O)cc1,56.1% (active)
13,c1cc2c3c(cccc3c1)C(N1CCCCCC1)=N2,15.8%
14,O=C(NC1CCCCC1)c1sc(=S)n2c1[nH]c(=O)c1ccccc12,51.2% (active)
15,O=C(CCn1c(=O)sc2ccccc21)NCCC1=CCCCC1,3.6%
16,CCOC(=O)c1ccc(-n2c(N)c(C(=O)NCC3CCCO3)sc2=S)cc1 (stereo not drawn),31.5%
17,Cc1ccc2sc(C)[n+](CCC(C)S(=O)(=O)[O-])c2c1 (stereo not drawn),1%
18,CCc1cc2c(C)cc(C)cc2nc1SCC(=O)Nc1cc(C)on1,2.3%
19,O=C(CCN1CCCC1Cc1ccccc1)c1ccc2c(c1)OCCO2 (stereo not drawn),50.8% (active)
20,Cn1cc2cc(NC(N)=S)ccc2n1,1.7%
21,O=c1[nH]c2ccccc2n2c(-c3ccncc3)nnc12,1.8%
22,CC[n+]1ccc(C)c2cc(P(=O)(c3ccccc3)c3ccccc3)ccc21,-16%
23,COc1ccc(N2C(=S)NC(C)(C)CC2(C)c2ccc(OC(C)=O)cc2OC(C)=O)cc1 (stereo not drawn),-2.5%
24,COC(=O)c1ccc(C2C(Oc3ccc(OC)cc3)C(=O)N2CCc2ccc(OC)c(OC)c2)cc1 (stereo not drawn),52% (active)
25,COc1ccc2sc(/C=C/c3ccccc3O)[n+](C)c2c1,4.3%

row,SMILES,inhibition
1,Cc1c(OCC(F)(F)F)ccnc1CS(=O)c1nc2ccccc2[nH]1 (stereo not drawn),30.6% and 46.2%
2,COc1cc(C2NC(=O)NC(C)=C2C(=O)OC(C)C)ccc1OC(=O)c1ccco1 (stereo not drawn),1%
3,COc1ccc(NC(=O)N2CCCC2C(=O)Nc2ccc(C)cc2)cc1 (stereo not drawn),1.2%
4,CC1=C/C(=N\OC(=O)/C=C/c2ccccc2)C(C)=CC1=O,3.5%
5,CCOc1ccccc1-n1c(SCC(=O)NC2CCCC2)nnc1-c1ccoc1C,17.9%
6,CCOC(=O)C1CCCN(C(=O)c2ccc(Cl)c(S(=O)(=O)N3CCCCCC3)c2)C1 (stereo not drawn),-22.1%
7,Cc1cc(N/N=C/c2ccc(Cl)cc2Cl)nc(NCc2ccccc2)n1,20.3%
8,CN(CCO)c1nc(N)c2c(N)nc3c(c2c1C#N)CC(=O)N3Cc1cccs1,13.6%
9,CC(=O)c1ccc(Nc2cc(C)nc3ccccc23)cc1,95.7% (active)
10,COCCNC(=S)NCCc1ccc(Cl)cc1Cl,-1.5%
11,Cc1cc2n(n1)SC(Nc1ccccc1)N2 (stereo not drawn),24.7%
12,N/C(COc1ncn(-c2ccccc2)n1)=N\S(=O)(=O)c1ccc(Cl)cc1Cl,9.1%
13,c1ccc(-c2csc(Nc3ncccn3)n2)cc1,-2.2%
14,COCCOC(=O)C1=C(C)NC2(O)c3ccccc3C(=O)C12O (stereo not drawn),70.5% (active)
15,CCCCCCCCc1nnc(NC(=O)c2ccco2)s1,2.7%
16,CCN(CC)c1ccc(/C=C2\NC(=O)NC2=O)cc1,9.7%
17,O=C(Nc1ccc(N=Nc2ccccc2)cc1)c1ccc(Cl)cc1Cl,57.5% (active)
18,COc1ccccc1NS(=O)(=O)c1ccc2oc(SCc3ccc(C#N)cc3)nc2c1,23.3%
19,CCn1cc(C(=O)OCC(=O)c2cc(C)n(-c3cccc(C(F)(F)F)c3)c2C)c(=O)c2ccc(C)nc21,-6.6%
20,Cc1ccc2nc(N(CCCN(C)C)C(=O)COc3ccc(Cl)cc3)sc2c1,-9.9%
21,CCOC(=O)/C(C(=O)Nc1ccccc1Cl)=C1/NC(C)(C)Cc2ccccc21,18.6%
22,CC(C)N(CC#CC(O)(c1ccccc1)c1ccccc1)CCO,-9.6%
23,CC(NC(=O)COC(=O)c1ccco1)c1ccccc1 (stereo not drawn),6.4%
24,O=C(O)CS(=O)(=O)CC(=O)NCc1cccc(C(F)(F)F)c1,-2.8%
25,Oc1ccc(/C=N\Nc2cc(N3CCOCC3)nc(N3CCOCC3)n2)c(O)c1,32.2%

row,SMILES,inhibition
1,CC(C)OC(=O)c1cccc(C(=O)O)n1,21.8%
2,CN(C(=O)c1ccccn1)C1(C(=O)NC2CCCCC2)CCCCC1,-7.7%
3,COc1ccccc1C(OC(=O)c1cccs1)C(=O)NCc1ccco1 (stereo not drawn),-1.9%
4,CC(NC(=O)/C=C/c1ccco1)c1nc2ccccc2n1Cc1c(Cl)cccc1Cl (stereo not drawn),-4.3%
5,CC[C@H](C)[C@@H](NC(=O)O[C@@H]1C(=O)c2cc(OC)ccc2O[C@H]1c1ccc(OC)c(Br)c1)C(=O)OC,11%
6,CCS(=O)(=O)N1CCC(C(=O)NCc2cccnc2)CC1,4.6%
7,CCOc1ccc(/C=C/C(O)=C2/C(=O)NC3(C)CC2c2ccccc2O3)cc1OC (stereo not drawn),-21.3%
8,CC(Nc1ccc2c(c1)OCCO2)C(=O)N1CCc2ccccc21 (stereo not drawn),6.4%
9,COc1cc2c(cc1OC)C(=S)NC1(CCCC1)C2,-19.1%
10,COc1cc2c(C#N)c(N3CCOCC3)nc(N)c2c(N)n1,28.9%
11,Cc1cc(NC(=O)C23CC4CC(C2)CC(n2cnc([N+](=O)[O-])n2)(C4)C3)no1,2.7%
12,COc1cc(/C=C2\CC/C(=C\c3cc(OC)c(OC)c(OC)c3)C2=O)cc(OC)c1OC,4.2%
13,Cc1nn(-c2ccccc2)c(N)c1Sc1cccc([N+](=O)[O-])c1,5.2%
14,Cc1cccc(NC(=O)N(C)Cc2cccs2)c1,0.5%
15,CCOC(=O)c1c(N)sc(N)c1C(=O)OCC,60.1% (active)
16,COc1cccc2c1C(=O)c1ccc3ccccc3c1C2=O,-43.2%
17,C=CC[n+]1ccc(/C=C2\C=Cc3cc(C)ccc3N2CC)c2ccccc21,64.5% (active)
18,NC(=O)NC(=O)CC1S/C(=N/N=C2\CSC(=O)N2)NC1=O (stereo not drawn),48.8%
19,CC1(C)Cc2c(sc(N)c2C#N)C(C)(C)N1,11.6%
20,OCc1ccccc1N=c1ssnc1Cl,78.3% (active)
21,CCOc1ccccc1N1CCN(c2nc(N)c(C#N)c(CC#N)c2C#N)CC1,12.6%
22,CCOC(=O)COc1ccc(S(=O)(=O)NCC2CCCO2)cc1 (stereo not drawn),-1.8%
23,COc1ccc(OC)c(NC2c3ccccc3C(=O)N2c2cccnc2)c1 (stereo not drawn),-11.1%
